High-throughput results (PubChem BioAssay)
CF NFkB block: cystic fibrosis NF-kB activation inhibition; 0.86% of 360,000 active; inhibition, % at 5 µM; AID 588850; KKLEB NF-kB-GFP reporter, PAF-induced, GFP fluorescence overnight;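 active = at least 50% inhibition at 5 µM, scaled per plate between neutral and stimulator controls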;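 also: PAF is a Pseudomonas aeruginosa culture filtrate used as stimulus; plate controls were PAF-stimulated DMSO wells for no effect and unstimulated DMSO wells for full effect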
LMP1 NFkB inh: reduces LMP1-driven NF-kappaB luciferase signal | LMP1-induced NF-kappaB luciferase reporter cells, luminescence | inhibition, % at 12.5 µM | 0.69% of 350,000 active | AID 504558; in the data active = inhibition above about 41%;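 also: 0% = neutral control wells and 100% = reference inhibitor control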
Peg3 promoter: reduces Peg3 promoter-driven luciferase expression in HeLa | 1.7% of 360,000 active | inhibition, % at 20 µM | HeLa PEG-Prom luciferase reporter, luminescence, overnight;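 active = inhibition of at least 50% at 20 µM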
Shn3 3UTR inh: inhibitors of Schnurri-3 3'UTR reporter in osteoblasts; Clone20 osteoblast Shn3 3'UTR firefly luciferase, 24 h; inhibition, % at 12.5 µM; 0.52% of 360,000 active;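 active = mean inhibition of at least 75% with every replicate also reaching 75%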;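 also: 0% = median of neutral control wells and 100% = pilot-screen positive control compound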
HIF-2a block: inhibitors of HIF-2a; 0.72% of 360,000 active; inhibition, % at 18.8 µM; 786-0 RCC cells HIF-2a reporter, luciferase luminescence, overnight;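 active = inhibition of the luminescence signal of 40% or more relative to plate controls, in a single-dose primary screen at 18.75 µM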
KKLEB tox: CF airway cell cytotoxicity counter-screen. KKLEB CF airway cells viability, ATPlite luminescence, overnight; stronger effect = lower value; cells stimulated with P. aeruginosa culture filtrate. activity change (cytotoxicity), % at 5 µM. 0.36% of 360,000 active;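 active = corrected activity change at or below -50% at 5 µM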
Mdm2-MdmX confirm: Mdm2/MdmX (human) interaction inhibition, confirmed. shares compounds with HIF-2a block. AID 504601. 99% of 740 active. inhibition, % at 8 µM. SaOS-2 split-luciferase Mdm2/MdmX complementation, luminescence;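 active = mean inhibition of the luminescence signal across two replicates at or above 26 percent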
Target sequence (O15151 whole entry, looked up): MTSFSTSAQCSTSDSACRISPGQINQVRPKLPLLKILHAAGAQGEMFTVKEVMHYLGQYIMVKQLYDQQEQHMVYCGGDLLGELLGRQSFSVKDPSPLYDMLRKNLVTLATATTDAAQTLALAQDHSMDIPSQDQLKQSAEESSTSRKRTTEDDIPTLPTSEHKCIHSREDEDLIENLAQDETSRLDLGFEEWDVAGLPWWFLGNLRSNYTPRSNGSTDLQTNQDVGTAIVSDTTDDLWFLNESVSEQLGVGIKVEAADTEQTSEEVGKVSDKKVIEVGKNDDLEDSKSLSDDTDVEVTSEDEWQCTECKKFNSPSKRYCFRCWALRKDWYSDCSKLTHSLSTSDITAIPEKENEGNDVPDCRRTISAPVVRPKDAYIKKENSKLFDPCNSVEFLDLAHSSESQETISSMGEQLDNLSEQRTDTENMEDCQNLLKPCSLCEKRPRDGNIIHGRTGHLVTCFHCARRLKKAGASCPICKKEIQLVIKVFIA
Target sequence (Q00987 whole entry, looked up): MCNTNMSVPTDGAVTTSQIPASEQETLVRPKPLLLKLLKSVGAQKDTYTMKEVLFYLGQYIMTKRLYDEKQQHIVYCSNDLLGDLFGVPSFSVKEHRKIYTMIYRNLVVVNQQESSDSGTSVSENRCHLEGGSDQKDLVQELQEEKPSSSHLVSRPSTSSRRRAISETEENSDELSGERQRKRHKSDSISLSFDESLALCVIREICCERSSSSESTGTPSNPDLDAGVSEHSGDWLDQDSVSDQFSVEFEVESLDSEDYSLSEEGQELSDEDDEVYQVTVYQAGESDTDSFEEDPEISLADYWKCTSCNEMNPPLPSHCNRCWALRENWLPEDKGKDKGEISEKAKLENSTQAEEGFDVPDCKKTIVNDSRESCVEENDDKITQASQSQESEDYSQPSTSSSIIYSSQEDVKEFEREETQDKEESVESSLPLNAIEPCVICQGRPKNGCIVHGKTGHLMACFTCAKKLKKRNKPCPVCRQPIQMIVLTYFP
HIF-2a conf: confirmation of HIF-2a inhibitors; 786-0 RCC cells, HIF-2a luciferase reporter luminescence, overnight; inhibition, % at 18.8 µM; shares compounds with HIF-2a block; 56% of 1,800 active;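 active = mean inhibition across four replicates of at least 40 percent at the single tested concentration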
HIF-1a counter: counter-screen for HIF-2a inhibitors: HIF-1a inhibition in MiaPaCa-2 cells; 72% of 1,800 active; AID 651589; shares compounds with HIF-2a block; MiaPaCa-2 HIF-1a luciferase reporter, desferoxamine, overnight; inhibition, % at 18.8 µM;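 active = mean inhibition of the reporter signal across four replicates at the single tested dose of 50% or more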
Starred values were filed as active, the others as inactive; ? = inconclusive; . = no result given. Sampled rows, rich in hits. Any-hit rate of the full collection: about 2.9%.

SMILES | CF NFkB block | LMP1 NFkB inh | Peg3 promoter | Shn3 3UTR inh | HIF-2a block | KKLEB tox | HIF-2a conf | HIF-1a counter | others
COc1ccc(C(CC(=O)c2ccc(C)cc2)C(C#N)C#N)cc1OC (stereo unspecified) | 102* | 13 | 93* | 60 | 56* | -89* | 36 | 105*
O=S1(=O)C=C(Sc2nc3cc(Cl)ccc3o2)c2ccccc21 | 88* | -9 | 102* | 100* | -4 | -100* | . | . | Mdm2-MdmX confirm=103*
CCC/C=C/c1ccc(CN2C(C)C(=O)N(Cc3cn(Cc4ccco4)nn3)CCS2(=O)=O)cc1 (stereo unspecified) | 20 | -6 | 14 | 18 | -3 | -10 | . | .
Cc1cccn2c(=O)c3cc(C(=O)NCCc4ccccc4)c(=N)n(Cc4ccco4)c3nc12 | 4 | -6 | 31 | 3 | 93* | -8 | 4 | 83* | Mdm2-MdmX confirm=29*
C=C1[C@@H](O)[C@H](CC(C)C)N(Cc2ccccc2Br)S1(=O)=O | 89* | -15 | 97* | 18 | 72* | -96* | 42* | 101*
N#Cc1ccc(C#Cc2ccc3oc4ccccc4c(=O)c3c2)cc1 | 4 | 2 | -2 | -5 | -20 | -30 | . | .
O=C(Nc1ccc(Nc2ccncc2)cc1)c1ccc([N+](=O)[O-])cc1 | 16 | 17 | 80* | 48 | 48* | -1 | -23 | 27
CC(C)COc1ccc(C(=S)N2CCCC2)cc1 | -17 | 5 | -9 | -1 | 57* | -2 | 58* | -7
O=C(Nc1ccc(N2CCN(C(=O)c3ccccc3)CC2)cc1)c1ccc([N+](=O)[O-])o1 | 84* | -19 | 103* | 42 | 90* | -72* | 88* | 105*
Cn1nnnc1Sc1ncnc2scc(-c3ccccc3Br)c12 | 50 | 10 | 79* | -4 | 49* | -19 | 25 | 75*
N/C(Cc1cccc2ccccc12)=N\OC(=O)c1ccccc1F | -12 | -8 | -40 | -7 | -80 | -8 | . | .
COc1cc(OC)cc(-c2nnc(Nc3nc4c(F)cccc4s3)o2)c1 | 7 | 1 | -18 | 18 | 72* | -1 | 85* | -23
CC(C)c1nnc(NC(=O)c2nc(S(=O)(=O)Cc3ccccc3)ncc2Cl)s1 | 100* | 11 | 105* | 94* | 92* | -87* | . | . | Mdm2-MdmX confirm=102*
COc1ccc(OC)c2sc(N(CCN(C)C)C(=O)/C=C/c3cccs3)nc12 | 68* | 3 | 104* | ? | 78* | -98* | 18 | 72*
O=C(CCN1C(=O)/C(=C/c2ccccc2)SC1=S)N[C@@H](CO)Cc1ccccc1 | 30 | 10 | 80* | -50 | 50* | -12 | . | . | Mdm2-MdmX confirm=98*
Clc1nc2c(-c3ccccc3)nnn2c2ccccc12 | 42 | 5 | 103* | . | -63 | 1 | . | . | Mdm2-MdmX confirm=103*
COc1ccc(C(=O)Nn2c(SCC(=O)NCC3CCCO3)nc3ccccc3c2=O)cc1 (stereo unspecified) | 5 | 39 | 13 | 53 | 49* | -6 | 60* | 49
O=C(O)c1ccccc1NC(c1ccccc1)c1ccc2cccnc2c1O (stereo unspecified) | 0 | 16 | 41 | -2 | 16 | -8 | . | .
Cc1nn2c(N3CCOCC3)cc(C(C)(C)C)nc2c1-c1ccccc1 | 0 | -1 | 5 | 5 | 13 | 8 | . | .
O=C(NCc1ccco1)/C(=C\c1cccs1)NC(=O)c1ccco1 | 4 | -3 | -2 | -8 | 14 | 14 | . | .
CCN(C(=O)COC(=O)CCC(=O)c1ccccc1)c1c(N)n(Cc2ccccc2)c(=O)[nH]c1=O | 1 | -2 | -6 | 0 | 5 | -2 | . | .
C#CCN(C[C@@H]1[C@@H](OC(=O)NCc2ccco2)[C@@H](OC(=O)NCc2ccco2)CN(C(=O)OC(C)C)N1C(=O)OC(C)C)S(=O)(=O)c1ccc(C)cc1 | 22 | -19 | -9 | -9 | 44* | 5 | 37 | 89*
O=C(O)C(c1ccccc1)C(c1ccccc1)c1ccccc1 (stereo unspecified) | 0 | 5 | 0 | 8 | 22 | 0 | . | .
COc1ccc(CCNC(=O)Cn2cnc3scc(-c4ccccc4)c3c2=O)cc1OC | -2 | -4 | 22 | 3 | 15 | -1 | . | .
O=C(Nc1cccc(Cl)c1)Nc1nnc(-c2ccncc2)s1 | 73* | 11 | 29 | 35 | -14 | -58* | . | . | Mdm2-MdmX confirm=102*
SMILES | CF NFkB block | LMP1 NFkB inh | Peg3 promoter | Shn3 3UTR inh | HIF-2a block | KKLEB tox | HIF-2a conf | HIF-1a counter | others
O=[N+]([O-])c1ccc(Sc2ccncn2)c([N+](=O)[O-])c1 | 90* | 26 | 97* | 58 | 70* | -55* | 61* | 104*
Cc1ccc(CNC(=O)COC(=O)c2ccc(Cl)c(N)c2)cc1 | 4 | -2 | 9 | -18 | 11 | 6 | . | .
COc1ccc(C(=O)NC(C)c2ccccc2)cc1Br (stereo unspecified) | 11 | -4 | 13 | 5 | 2 | 1 | . | .
Cc1cccc([C@@H]2[C@@H]3C(=O)N(Cc4ccccc4)C(=O)[C@@H]3[C@]3(Cc4ccccc4)C(=O)N(c4ccc(C(F)(F)F)cc4)C(=O)N23)c1 | 8 | 18 | 4 | 22 | -2 | 2 | . | . | Mdm2-MdmX confirm=103*
Cc1csc(NC(=O)CCNC(=O)c2ccc([N+](=O)[O-])cc2)n1 | 2 | -9 | -2 | 10 | 3 | 6 | . | .
O=C(N/N=C/c1ccc([N+](=O)[O-])s1)c1ccncc1 | -2 | 4 | -3 | 7 | 24 | -4 | . | .
N/C(=N\O)c1cn(Cc2ccccc2Cl)c2ccccc12 | -4 | -14 | 28 | 11 | 26 | -3 | . | .
Cc1ccc(NC(=O)CN(C)C(=O)Cc2ccc(Cl)c(Cl)c2)cc1 | 0 | -6 | -24 | -6 | -55 | -2 | . | .
COc1ccc(CNC(=O)Cn2cnc3c(=O)n(C)c(=O)n(C)c32)cc1 | -5 | -1 | 8 | 1 | 42* | 3 | 36 | -7
Cc1ccc(N2C(=O)C3C4CCC(O4)C3C2=O)c(OC(F)F)c1 (stereo unspecified) | -11 | -2 | -5 | -9 | 3 | 4 | . | .
Nc1sccc1C(=O)NCc1ccccc1 | . | . | . | . | -10 | . | . | .
